Reference: the supplement of paper PMC6555819

Legend:
Assay in all cases: PBM binding z-score (relative to random genomic background probes); higher = stronger binding; sequences stand for … in GC…GCGATTGACAGCGTAGAATGAAGG
[1] = tested on: PPARg:RXRa DBDmut IVT, anti-RXR (DBD mutation: RXRa K156A/R161A, NR concentration 270 nM, RXRa partner concentration 90 nM)
How it was run: (§1)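 The probes on custom Agilent 4×180K protein-binding microarrays were double-stranded, with 34-nt variable regions bearing direct-repeat seeds, single-nucleotide variants, half-site ablations and random human genomic background sequences. Incubation lasted 1 h with ligand-free nuclear receptor dimers in PBS pH 7.4, 2% milk, 0.02% Triton X-100, 1 mM DTT, 0.2 mg/mL BSA and 0.4 mg/ml salmon testes DNA. Antibodies against each partner (one per run) detected bound dimers, and fluorescence scans were regression-normalized. Binding z-scores take the random background probes as reference.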

[2] = tested on: PPARg:RXRa IVT, anti-PPARg (NR concentration 270 nM, RXRa partner concentration 90 nM)
How it was run: as §1

[3] = tested on: PPARg DBDmut:RXRa IVT, anti-PPARg (DBD mutation: PPARg1 K132A/R137A, NR concentration 270 nM, RXRa partner concentration 90 nM)
How it was run: as §1

[4] = tested on: PPARg DBDmut IVT, anti-PPARg (DBD mutation: PPARg1 K132A/R137A, NR concentration 270 nM)
How it was run: as §1

[5] = tested on: PPARg homodimer (NR concentration 180 nM)
How it was run: as §1

[6] = tested on: PXR:RXRa (NR concentration 270 nM, RXRa partner concentration 90 nM)
How it was run: as §1

[7] = tested on: PXR homodimer (NR concentration 270 nM)
How it was run: as §1

[8] = tested on: RARa:RXR (NR concentration 270 nM, RXRa partner concentration 90 nM)
How it was run: as §1

[9] = tested on: RARa homodimer (NR concentration 270 nM)
How it was run: as §1

[10] = tested on: RARb:RXRa (NR concentration 270 nM, RXRa partner concentration 90 nM)
How it was run: as §1

| Sequence | PBM binding z-score [1] | PBM binding z-score [2] | PBM binding z-score [3] | PBM binding z-score [4] | PBM binding z-score [5] | PBM binding z-score [6] | PBM binding z-score [7] | PBM binding z-score [8] | PBM binding z-score [9] | PBM binding z-score [10] |
| --- | --- | --- | --- | --- | --- | --- | --- | --- | --- | --- |
| CTACCAAGGTTAACAAGGTCGTTGATTACTATTC | 1.98 | 1.78 | 0.186 | 0.431 | 1.25 | 4.32 | 8.81 | 3.19 | 0.369 | 2.81 |
| TCATATAGGGAAATGCTAGGTGAAAGTCCGATCT | 2.89 | 1.33 | 1.18 | 0.79 | 0.712 | 0.607 | 0.552 | 0.746 | 0.849 | 0.226 |
| CCTAGTTGGTCAAGGGCACACACGCTATAGGTAC | 1.1 | 1.69 | -0.275 | 0.0269 | 1.15 | 0.512 | 0.494 | 0.731 | 1.05 | 1.98 |
| ATACCAAGGTGATCGTAAGGTCGTTGATACTAAC | 0.558 | 1.51 | 0.685 | 0.646 | 0.753 | 2.81 | 1.42 | 2.19 | 0.841 | 1.55 |
| CGTCCAAGGTCATAGGAGGTCAGTGAAGACAGAT | 3.11 | 4.48 | 0.77 | -0.116 | 3.31 | 6.64 | 4.38 | 5.77 | 1.77 | 5.4 |
| ATCTCTAGGTAACCAAGTTCAGTGACTGCCGAAC | 4.09 | 2.78 | 0.981 | 0.674 | 1.09 | 2.14 | 2.22 | 0.968 | 1.12 | 1.14 |
| CAAACTCGGTCAAAGGTCAAAGTCGAGCCAACCA | 5.71 | 7.61 | 1.95 | 3.41 | 6.43 | 6.69 | 2.5 | 8.37 | 3.33 | 5.43 |
| GCGACTGGGGCAAAGCAGGTTACCCTAAGGTTGG | 4.69 | 3.9 | -0.575 | -1.15 | 0.0575 | 0.0911 | -0.579 | 0.634 | -1.43 | 0.752 |
| ACTAGTTGGTCAGCTGATGTCACACACAATTCGG | 1.1 | 0.986 | 0.46 | 0.51 | 0.558 | 0.361 | -0.542 | 0.497 | 0.341 | 0.995 |
| CGTCCAAGGTCATAGGAGGTAAGTGAAGACAGAT | 2.54 | 3.38 | 0.738 | 0.602 | 2.39 | 4.29 | 1.22 | 3.98 | 1.57 | 4.88 |
| TTAATGAGGTTATAAGATCAGGGAACGTTGCAAA | 2.84 | 2.61 | 1.48 | 1.53 | 0.917 | 1.11 | 0.494 | 1.66 | 1.23 | 1.27 |
| TCGGGTAGGTTAGGGGCATTCAGAATGGCGTCGA | 1.55 | 1.36 | 0.266 | 0.468 | 1.38 | 1.67 | 1.27 | 1.32 | 0.423 | 1.74 |
| CCTACTGGCCCAAAAAGGTCATTGATGCCGATAA | 0.453 | 1.52 | -0.0321 | -0.749 | 3.4 | 4.99 | 2.07 | 5.65 | 2.16 | 3.99 |
| TATTGTAGATCAATAGAGGTTAAGAAAGTGCGCT | 0.44 | 1.78 | 1.72 | 1.55 | 0.993 | 3.04 | 0.513 | 1.71 | 1.1 | 0.903 |
| GGAACGAGAGCAAGTTGATAGCAGAGTTTGATGG | 0.286 | -0.607 | -0.891 | -0.825 | -0.674 | -0.482 | 0.00313 | -0.584 | -0.345 | -0.427 |
| CCTCGGCGGACAGAAGGTCAGAGCTGTCCGCTTT | -0.348 | -0.163 | -2.18 | -2.03 | 0.787 | 1.26 | -0.667 | 1.57 | -0.497 | 2.52 |
| CCGACTGGGGCATAAGGTTACCCTAAGCCAGCCC | 2.4 | 2.69 | -0.367 | -1.53 | -0.0921 | 0.213 | -0.708 | 1.1 | -0.511 | 1.26 |
| CGTCCAAGGTCTATGCTAGGTCAGTGAAAGCATT | 0.0727 | 0.505 | -1.49 | -0.699 | 0.128 | 0.421 | -0.113 | 1.03 | 0.289 | 1.62 |
| CCTCGGAGGACCGAAGGTCAGAGCTGTCCGCTTT | -0.463 | -0.175 | -1.41 | -1.98 | 0.693 | 1.16 | -0.615 | 1.55 | -0.211 | 2.2 |
| GCTAGTTGGTTAGTAAAAGGTCACACACCGGTCG | 0.595 | 2.29 | 0.167 | 0.647 | 4.26 | 5.09 | 1.29 | 6.05 | 3.17 | 3.99 |
| TCGTGTAGGTTAGTCGGGGCATTCAGCCAACATA | 2.15 | 1.92 | -0.257 | -0.153 | 0.862 | 0.845 | 0.707 | 0.886 | 0.866 | 0.996 |
| TCATATAGGTCAACAGGTGAAAGTCCGTAAGTTA | 7.13 | 7.59 | 3.03 | 1.96 | 3.88 | 3.49 | 1.08 | 4.84 | 2.3 | 4.83 |
| CAAACTAGGTCAACGGTCAAAGTCGAGCCAACCA | 8.71 | 9.01 | 1.94 | 3.3 | 2.91 | 2.17 | 0.267 | 3.71 | 0.962 | 4.51 |
| CCTAGTTGGTCAGGAGGTCACTCACCGGATATGA | 1.33 | 2.97 | 0.254 | 0.0226 | 3.04 | 3.74 | 0.903 | 3.94 | 2.42 | 3.41 |
| GATACAGTGTCAAGGCCAGAGTACGCGTATTGAT | 0.318 | 0.795 | 0.0882 | 0.292 | 0.275 | -0.0079 | 0.246 | 0.272 | -0.156 | 1.46 |
